High-throughput results (PubChem)
In the library only some 9.2% were active in any assay of this set; here they are far more common.
ELG1 genotox – qHTS screen for small molecules that induce genotoxicity in human embryonic kidney (HEK293T) cells expressing luciferase-tagged ELG1; actives 1.3% (n = 330,000); Potency, µM (highest dose often 46 µM), without a hit: at the top dose activity change, positive = activation, actives largely listed as activators; HEK293T ELG1-luciferase reporter, luminescence, 16 h; further: % of control where 0% means no effect; nearly all actives have a fitted effect of over 60% in size
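Reporter readout depends on ELG1 protein level, which increases with genetic stress. After 16 hr compound exposure at 37 °C, luciferase activity was quantified using ONE-Glo.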
FLuc modulator – qHTS profiling assay for firefly luciferase inhibitor/activator using purifed enzyme and Km concentrations of substrates (counterscreen for miR-21 project); Luciferin 4-monooxygenase (Photinus pyralis), P08659; purified FLuc, Km substrates, luminescence inhibition; Potency, µM (titrated, usually from 57.5 µM), inactives show at the highest dose activity change, negative = inhibition, usual class: inhibitors; actives 6.9% (n = 360,000);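 further: plate controls were vehicle for no effect and reference inhibitor for full effect; nearly all actives have a fitted effect of over 55% in size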
Target sequence (P08659 whole entry, looked up): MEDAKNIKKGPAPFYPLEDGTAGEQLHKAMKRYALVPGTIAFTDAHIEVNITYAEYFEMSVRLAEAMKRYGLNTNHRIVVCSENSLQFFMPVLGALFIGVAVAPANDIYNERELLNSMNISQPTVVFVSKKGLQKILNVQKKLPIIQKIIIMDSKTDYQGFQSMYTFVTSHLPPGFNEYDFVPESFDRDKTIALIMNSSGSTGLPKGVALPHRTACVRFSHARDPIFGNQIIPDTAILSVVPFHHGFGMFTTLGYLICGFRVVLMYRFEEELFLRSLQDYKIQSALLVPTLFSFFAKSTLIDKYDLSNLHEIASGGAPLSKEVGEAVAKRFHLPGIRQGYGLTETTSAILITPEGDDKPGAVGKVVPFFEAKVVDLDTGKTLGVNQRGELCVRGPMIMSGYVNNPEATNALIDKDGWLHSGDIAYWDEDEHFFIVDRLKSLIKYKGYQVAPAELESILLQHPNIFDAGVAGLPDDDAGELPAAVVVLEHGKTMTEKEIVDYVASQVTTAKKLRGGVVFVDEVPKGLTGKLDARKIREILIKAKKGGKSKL
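Purified P. pyralis luciferase, 10 nM final, with Km-level 10 uM D-luciferin and 10 uM ATP in 50 mM Tris acetate pH 7.5, 10 mM Mg acetate, 0.01% Tween-20, 0.05% BSA; 6-point qHTS titration about 60 µM downward; luminescence read.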
Rab9 prom act – qHTS Assay for Rab9 Promoter Activators. actives 2.8% (n = 320,000). Huh7 Rab9 promoter-luciferase reporter, luminescence, 24 h. Potency, µM (doses to about 9.22 µM), inactives show top-dose activation, negative = inhibition, usual class: activators; further: % of control where 0% means no effect; nearly all actives have a fitted effect of over 60% in size
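Quantitative HTS format; Huh7 Rab9-luciferase reporter cells (1500/well) receive compound 2 h post-plating, incubate 24 h at 37 °C, then get luciferase reagent for 10 min before luminescence reading.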
ELG1 repair inh – qHTS screen for small molecules that inhibit ELG1-dependent DNA repair in human embryonic kidney (HEK293T) cells expressing luciferase-tagged ELG1 | HEK293T ELG1-luciferase reporter, luminescence, 16 h; DNA damage induced by 5-fluorouridine | Potency, µM (top dose mostly 46.1 µM), for the others: top-dose activity change, negative = inhibition, most hits filed as inhibitors | actives 2.3% (n = 330,000); further: on the % scale 0 is the no-effect control and ±100 the full control effect; nearly all actives have a fitted effect of over 55% in size
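Cells (2,000 per well) received 5-fluorouridine plus test compound or DMSO and were incubated 16 hr at 37 °C, 5% CO2. Luciferase activity was read by luminescence 30 min after ONE-Glo addition; signal suppression marked inhibition of damage-induced ELG1 function.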
NPC1 promoter act – qHTS Assay for NPC1 Promoter Activators; actives 2.4% (n = 320,000); Potency, µM (highest dose often 9.22 µM), inactives show top-dose activation, actives largely listed as activators; Huh7 NPC1 promoter luciferase reporter, 24 h; AID 485313, 2010; further: % of control where 0% means no effect; nearly all actives have a fitted effect of over 60% in size
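NPC1 promoter–luciferase Huh7 cells; 24 h compound; luminescence.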
SMN2 splice up – qHTS Assay for Enhancers of SMN2 Splice Variant Expression | actives 2.8% (n = 210,000) | Potency, µM (doses to about 46.1 µM), without a hit: at the highest dose activity change, positive = activation, most hits filed as activators | HEK293 SMN2-luciferase splicing reporter, luminescence, 30-36 h; further: % of control where 0% means no effect; nearly all actives have a fitted effect of over 55% in size
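qHTS luciferase splicing reporter: luminescence rises when SMN2 exon 7 is included in transfected HEK293 cells. Compound exposure lasted 30-36 h at 37C, with 4.5 mM final sodium butyrate as control, followed by a ONE-Glo read.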
* hit, by the source's call; ? = inconclusive; . = not tested or not shown; [ ] = dose if it differs, or a comment. The call rests on the fitted dose curve; in most records, active means well fitted curve in the direction sought with a large enough effect; inconclusive means small, poorly fitted or top-dose-only effect, or another doubt; inactive means no such curve, though single readings can be large; an effect the other way counts as inactive or inconclusive. Potency means the concentration at half of the fitted maximal effect.

SMILES | ELG1 genotox | FLuc modulator | Rab9 prom act | ELG1 repair inh | NPC1 promoter act | SMN2 splice up
Clc1ccc(N2CCN(c3ncnc4c3nc3n4CCCC3)CC2)cc1 | . | -8% | . | . | . | .
O=C(/C=C/c1ccc(Br)cc1)NC(=O)c1ccccc1O | ? | 0.38µM* | 1.8µM* | ? | 3.5µM* | 22µM*
Cc1ccc2c(c1)c1c3n2CCN(C(=O)c2ccc(C(F)(F)F)cc2)C3CCC1 (centres undefined) | . | -9% | . | . | . | 3%
O=C(NC(=S)Nc1ccc2[nH]c(=O)[nH]c2c1)c1cccc(F)c1 | ? | 0% | 23% | ? | 16% | .
CC1=C(c2ccc(C)cc2)S(=O)(=O)NC1=NCCCN1CCN(c2ccccc2F)CC1 | . | 0% | . | . | . | .
CCCNC(=O)C1CC(=O)N(c2ccc(OCc3ccc(Cl)cc3)cc2)C1 (centres undefined) | 1.8µM* | 2.1µM* | 4µM* | ? | 1.4µM* | .
COc1ccccc1-c1nc2c(c(SCc3cc(C)ccc3C)n1)Cc1c(CO)cnc(C)c1O2 | . | -5% | . | . | . | .
COC(=O)c1ccc(NC(=O)c2cc3sccc3n2C)cc1 | 0% | 11µM* | -17% | 10% | 19% | .
O=C(Nc1ccc(OC(F)(F)F)cc1)C1=NCCN1 | 10% | 6.7µM* | 2% | ? | ? | 2%
CCOC(=O)c1sc2nc3c(SCC(=O)O)cc(C(=O)c4cc(F)ccc4O)cn3c(=O)c2c1C | 4% | 8.5µM* | -3% | 24% | 1% | 23%
COc1ccc(CNC(=O)C(c2ccc(C)cc2)N(Cc2cccs2)C(=O)c2ccc3c(c2)OCCO3)cc1 (centres undefined) | -3% | 1% | 9% | ? | 4% | -29%
Cc1occc1-c1nc(-c2ccncc2)no1 | 18µM* | ? | 10% | ? | 13% | ?
O=C(CNC(=O)c1ccco1)Nc1ccc(N2CCCCCC2)cc1 | ? | 17µM* | 28% | ? | 29% | .
O=C(CSc1n[nH]c(-c2ccc(F)cc2)n1)NCCc1ccccc1 | . | -18% | . | . | . | .
COc1ccc(OC)c(NC(=O)CSc2nnc(-c3ccco3)n2-c2ccccc2)c1 | -10% | 4% | -8% | 10µM* | -5% | -3%
COc1ccc(/C=N/NC(=O)c2ccc[nH]2)cc1 | 8.2µM* | 5.4µM* | 1.6µM* | ? | 2.5µM* | .
Cn1nnnc1SCCCNCc1ccccc1OCc1ccc(F)cc1 | . | -6% | . | . | . | .
O=C(Nc1ccc(Cl)c(S(=O)(=O)N2CCOCC2)c1)c1cc(-c2ccccn2)nc2ccccc12 | -10% | -6% | -2% | 18µM* | -6% | -1%
COc1ccc(NC(=O)Nc2cccc3c2O[C@H](CN(C)S(=O)(=O)c2ccc(OC)cc2)[C@@H](C)CN([C@H](C)CO)C3=O)cc1 | -6% | . | . | 21µM* | . | .
CNc1ccnc(-c2ccccc2C(F)(F)F)n1 | . | . | . | . | . | -3%
NS(=O)(=O)c1ccc(-c2ccc(/C=N/NC(=O)c3ccccc3O)o2)cc1 | -4% | 6.7µM* | -3% | -15% | -2% | .
Cc1nc(-c2nnc(SCC(=O)Nc3ccc(C(F)(F)F)cc3)n2C)cs1 | -3% | -1% | -1% | 5% | 0% | .
O=C(CCNC(=O)c1ccc(Cl)cc1)Nc1cccc(S(=O)(=O)N2CCCCC2)c1 | -3% | -1% | -1% | ? | -1% | .
O=C(Nc1cc(NC(=O)c2ccccc2F)ccc1Cl)c1ccccc1 | -6% | 15µM* | 9% | 9% | 4% | .
COc1ccc(N2CCN(c3ncnc4c3cnn4-c3ccc(C)c(Cl)c3)CC2)cc1 | . | 5% | . | . | . | .
SMILES | ELG1 genotox | FLuc modulator | Rab9 prom act | ELG1 repair inh | NPC1 promoter act | SMN2 splice up
CC(=O)Nc1ccc(N=Cc2ccc(OCc3ccccc3)cc2)cc1 | ? | 24µM* | 0% | ? | -3% | ?
Cc1cccn2cc(CNc3ccccc3)nc12 | 21µM* | ? | ? | ? | ? | 22µM*
COc1ccc(N=Cc2ccc(-c3ccccc3)o2)cc1 | 12% | 3µM* | -12% | -11% | -3% | .
COc1ccccc1OCCNC(=O)c1ccc2c(c1)OCCO2 | ? | ? | 2.2µM* | ? | 3.2µM* | .
Cc1ccc2nc(-c3cccc(N)c3)oc2c1 | 1.6µM* | 0.21µM* | 3.5µM* | ? | 0.89µM* | ?
CCc1cccc(NC(=S)N2CCC(c3ccccc3)C2)c1 (centres undefined) | 14% | 24µM* | ? | ? | ? | 68%
CC1CCN(C(=O)COC(=O)c2cccc(NS(=O)(=O)c3ccccc3)c2)CC1 | 1% | 17µM* | -4% | -1% | 1% | .
O=C(CC(Nc1ccccc1)C(=O)O)c1ccccc1 (centres undefined) | ? | 0.85µM* | 2.8µM* | ? | 3.2µM* | 13µM*
Cc1cccc(N2CCN(C(=O)c3ccc(NC(=O)c4nsc5ccccc45)cc3)CC2)c1C | . | 6µM* | . | . | . | .
O=C(NNC(=O)c1ccccc1F)c1ccco1 | -6% | -14% | 18% | ? | 17% | .
COc1ccccc1OCC(=O)Nc1ccc(Cl)cc1 | 14% | ? | 20% | ? | 13% | ?
COc1cc(C)nc(NC(=O)NC(=O)c2ccc(C(F)(F)F)cc2)n1 | 0% | 0% | -4% | -5% | -1% | .
O=[N+]([O-])c1ccc(/C=N/n2c(C3CCCCC3)n[nH]c2=S)cc1 | 2% | 2% | -1% | 29% | 1% | 26%
CCN(CC)c1ccc(CN2CCC(C(=O)NCc3ccc(C)cc3)CC2)cc1 | 3% | 24µM* | 12% | ? | 0% | .
Cc1ccc(-c2nnc(-c3ccc(Br)cc3)o2)o1 | ? | 3µM* | 3.2µM* | ? | ? | 13µM*
c1coc(CNc2ncnc3sc4c(c23)CCCCC4)c1 | 0% | ? | 15% | ? | -1% | 2%
CCCn1c(N)c(N(CCOC)C(=O)c2cc3ccccc3cc2OC)c(=O)[nH]c1=O | 0% | 4% | -1% | 12% | -4% | .
Fc1cccc(CSc2nc(NCCc3ccccc3)c3ccccc3n2)c1 | . | -3% | . | . | . | .
O=c1oc2ccccc2c2c1C1O[C@](c3ccsc3)(Cc3c1ccc1ccccc31)O2 | . | ? | -1%[1.84 µM] | . | 18%[1.84 µM] | .
